Test results from PubChem BioAssay (NCATS).
Results filed as inconclusive are left out. Where a call stands in place of a potency, no number is given. Activity calls are given as the source filed them. Calls come from the whole dose curve; as a rule, active = well fitted curve in the direction sought with a large enough effect; inconclusive = small, poorly fitted or top-dose-only effect, or another doubt; inactive = no such curve, though single readings can be large; an effect the other way counts as inactive or inconclusive.

Key:
[1] = tested on: Zika virus NS2B-NS3 protease; assay: Primary screen GU AMC qHTS for Zika virus inhibitors (AID 1347154); note: nearly all actives have a fitted effect of over 70% in size
In short: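 Unlinked Zika NS2B hydrophilic domain/NS3 protease domain noncovalent complex (25 nM final) in 10 mM Tris-HCl pH 8.0, 0.01% Tween 20, with AMC peptide substrate. Fluorescence (ex 340, em 450 nm) change over 15 min, room temperature; percent inhibition fitted to 4-parameter Hill equation.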

[2] = Primary qHTS for small molecule stabilizers of the endoplasmic reticulum resident proteome: Secreted ER Calcium Modulated Protein (SERCaMP) assay (AID 1508630)
In short: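 GLuc-SERCaMP-expressing SH-SY5Y cells, pretreated 16 h with compound, are challenged with thapsigargin to empty ER calcium stores; after 4 h, coelenterazine is added directly to the medium and luminescence is imaged.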

SMILES	Potency [1]	Potency [2]
NC1=NC2C(N=C(Br)N2[C@@H]2O[C@H]3COP(=O)(O)O[C@@H]3[C@@H]2O)C(=O)N1 (stereo partly specified)	inactive	inactive
CC(=O)N[C@@H](CSC/C=C(\C)CCC=C(C)C)C(=O)O	inactive	inactive
NCCn1oc(=O)[nH]c1=O	inactive	inactive
